Screens from PubChem BioAssay.
Rows were chosen to be rich in hits. Some 27% of all compounds tested hit in one or more screens of this group.
CYP2C19 inh = blockers of cytochrome P450 2C19 activity – biochemical, luminescence, ADME assay, primary screen | P33261 | CYP2C19 Supersomes, luciferin-H EGE luminescence, 30 min | inhibition, % at 5 µM | 96,000 tested, 21% active;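 active = CYP2C19 inhibition above a set limit at 5 µM in the primary screen, cut at about 50% in these data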
CYP2C9 inhib = blockers of cytochrome P450 2C9 activity – biochemical, luminescence, ADME assay, primary screen; P11712; CYP2C9 Supersomes, luciferin-H conversion; inhibition, % at 5 µM; 96,000 tested, 20% active;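 active = blocking of liver enzyme CYP2C9 beyond about 50% at 5 µM, limit read from the data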
Target sequence (P11712 whole entry, looked up): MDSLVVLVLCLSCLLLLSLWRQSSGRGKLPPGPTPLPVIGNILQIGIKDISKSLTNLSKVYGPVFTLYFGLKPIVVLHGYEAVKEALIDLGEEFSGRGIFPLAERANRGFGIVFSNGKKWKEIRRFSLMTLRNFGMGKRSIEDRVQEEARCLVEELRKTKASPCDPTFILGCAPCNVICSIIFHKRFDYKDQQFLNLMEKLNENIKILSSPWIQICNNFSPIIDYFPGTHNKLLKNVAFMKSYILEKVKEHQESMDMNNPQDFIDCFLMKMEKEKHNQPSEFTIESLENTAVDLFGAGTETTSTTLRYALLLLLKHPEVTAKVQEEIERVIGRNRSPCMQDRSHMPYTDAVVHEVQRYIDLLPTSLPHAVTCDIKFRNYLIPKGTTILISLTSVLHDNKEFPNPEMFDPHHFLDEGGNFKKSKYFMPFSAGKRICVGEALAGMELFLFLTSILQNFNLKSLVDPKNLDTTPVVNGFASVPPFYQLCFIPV
CYP2C9 act = human CYP2C9 activators, primary screen, biochemical, luminescence. activation factor at 5 µM. 96,000 tested, 1.4% active. recombinant CYP2C9, luciferin-H conversion; active compounds read high; factor 1 = untreated enzyme, 0 = blocked. AID 1024, 2008;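 active = activation factor of 2 or more for CYP2C9 at a 5 µM dose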
sEH inh = soluble epoxide hydrolase inhibitors, primary screen, biochemical, human sEH | Bifunctional epoxide hydrolase 2 (Homo sapiens), P34913 | recombinant human sEH enzymatic activity assay | inhibition, % at 2 µM | 91,000 tested, 0.34% active | AID 707, 2007; in the data active = inhibition above about 80%
CYP2C19 act = human CYP2C19 activators, primary screen, biochemical, luminescence | AID 1025, 2008 | recombinant CYP2C19, luciferin-H EGE luminescence; active compounds read high; 0 = fully inhibited enzyme, 1 = untreated enzyme | Cytochrome P450 2C19 (Homo sapiens), P33261 | activation factor at 5 µM | 96,000 tested, under 10 active;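 active = activation factor of at least 2 at 5 µM in the primary screen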
sEH act = soluble epoxide hydrolase activators, primary screen, biochemical, human sEH | activation, % at 2 µM | Bifunctional epoxide hydrolase 2 (Homo sapiens), P34913 | 91,000 tested, 0.04% active | AID 717, 2007 | purified human sEH enzymatic activity, activator screen; in the data active = activation above about 37%
Large screens that a line does not name were inactive.

Cc1nn(-c2ccccc2)c(C)c1/C=N/NC(=O)c1cc(C2CC2)[nH]n1	CYP2C19 inh 60, CYP2C9 inhib 58
CCC(CCC(=O)Nc1ccn(-c2ccccc2)n1)C(=O)O (centres undefined)	none (no result: sEH inh, sEH act)
O=C(C(Cc1ccccc1)NS(=O)(=O)c1cccc2cccnc12)N1CCc2ccccc21 (centres undefined)	none
CCOC(=O)C1=NN(N=O)C2(CC(=O)N(c3cc(C)cc(C)c3)C2=O)C1 (centres undefined)	none
CCCCC(=O)N/N=C/c1ccc(Sc2cccc3cccnc23)o1	CYP2C9 inhib 57
Cc1cccc(C(=O)O/N=C/c2c(N3CCOCC3)n(C)c3ccccc23)c1	CYP2C9 inhib 85
CS(=O)(=O)N(CC(=O)N1CCCCC1)C1CCCCC1	none
O=C(Nc1ccccc1)N1CCn2c1nc1ccccc12	CYP2C9 inhib 66
O=S(=O)(NCc1ccco1)c1cccc(S(=O)(=O)N2CCOCC2)c1	CYP2C19 inh 50 (no result: sEH inh, sEH act)
COc1ccc(-c2noc(-c3ccccc3C(=O)N3CCOCC3)n2)cc1	none
O=S(=O)(Nc1nc2ccccc2nc1NCc1ccco1)c1ccc(Cl)cc1	CYP2C19 inh 51, CYP2C9 inhib 98
CC1CCN(C(=O)C2(NC(=O)Nc3cccc(F)c3)CCCCC2)CC1	none (no result: CYP2C19 inh, CYP2C9 inhib, CYP2C9 act, CYP2C19 act)
CCCNC(=O)NC(=O)COC(=O)c1ccc(OC)c(S(=O)(=O)N2CCCc3ccccc32)c1	CYP2C9 inhib 95.2
Cc1cccnc1NC(=O)CCCN1C(=O)c2ccccc2C1=O	CYP2C9 act 2.1
Cc1ccc(NC(=O)C(=O)NNC(=O)c2ccccc2C)cc1Cl	none
COc1ccc(CNS(=O)(=O)c2ccc(OC)cc2)cc1	CYP2C19 inh 76.4
CC(C)Cn1c(SCC(=O)NC2CCCc3ccccc32)nc(O)cc1=O (centres undefined)	none (no result: sEH inh, sEH act)
CCOC(=O)N1CCC(NC(=O)c2cc3sccc3n2CC)CC1	none
Cn1c(C(N)=O)cnc1Sc1ncc(C(F)(F)F)cc1Cl	none
COc1cccc(Nc2c(F)c(OC)c(F)c(F)c2C(=O)O)c1	none
C=CCn1c(CSc2nc3ccccc3s2)nnc1SCC(=O)NCc1cccnc1	none (no result: CYP2C19 inh, CYP2C9 inhib, CYP2C9 act, CYP2C19 act)
CCOC(=O)C1=C(C)NC(=O)NC1C (centres undefined)	none
O=C1C(=O)N(CCCn2ccnc2)C(c2cccnc2)/C1=C(/O)c1ccc(F)cc1 (centres undefined)	CYP2C9 inhib 89 (no result: sEH inh, sEH act)
CN(C)c1nc(C(=O)Nc2ccccc2)nc(N(C)C)n1	none
CC(C)OC(=O)c1c(NC(=O)c2cnn3c2NC(c2ccccc2)CC3C(F)(F)F)sc2c1CCCC2 (centres undefined)	none
Cc1ccc(CNc2ccc(Cl)cc2[N+](=O)[O-])cc1	none
Cc1ccc(NC(=O)Cn2cccc2)c(C)c1	CYP2C19 inh 71.2
Cc1nc(-c2cccc(S(=O)(=O)N3CC(C)CC(C)C3)c2)cs1 (centres undefined)	none
Cc1ccc2c(c1)nnn2C1CCN(C(=O)NC23CC4CC(CC(C4)C2)C3)CC1	CYP2C19 inh 55, sEH inh 85
COc1ccc(C(=O)N2CCCN(C)CC2)cc1S(=O)(=O)N1CCCc2ccccc21	CYP2C9 inhib 50.3 (no result: sEH inh, sEH act)
CC1=CC(C)(C)Nc2ccc(OC(=O)CN3C(=O)CCC3=O)cc21	none (no result: sEH inh, sEH act)
C=CCn1c(=O)c2ccccc2n2c(SCC(=O)NCCc3ccccc3)nnc12	CYP2C19 inh 51.4 (no result: sEH inh, sEH act)
O=C(NCCc1ccccc1)c1cccnc1	none
CCOC(=O)c1cccc(NS(=O)(=O)c2c(C)[nH]c(=O)[nH]c2=O)c1	none
CCC(c1nnnn1CCc1ccccc1)N(Cc1ccco1)Cc1cc2c(C)ccc(C)c2[nH]c1=O (centres undefined)	CYP2C19 inh 93, CYP2C9 inhib 94
C=CCSC1=C(C#N)C(c2ccccc2OCC)CC(=O)N1 (centres undefined)	CYP2C19 inh 93, CYP2C9 inhib 71
Cc1cccc(NC(=O)CSc2nc3ccccc3c3nc(CCc4c(C)n[nH]c4C)nn23)c1	CYP2C19 inh 66, CYP2C9 inhib 88
COc1ccc(N(CC(=O)N2CCc3ccccc32)S(=O)(=O)c2c(C)n[nH]c2C)cc1	CYP2C9 inhib 76
Cc1ccc(-n2c(N)c(C(=O)N3CCCCC3)sc2=S)cc1	CYP2C19 inh 67.2
CC(/C=N/NC(=O)c1ccncc1)=C\c1ccccc1	CYP2C19 inh 81, CYP2C9 inhib 79
CCCNc1nc(N)nc(-c2cc(Cl)ccc2OC)n1	CYP2C19 inh 74
NC(=O)C1(N2CCCCC2)CCN(CC(=O)Nc2ccccc2Sc2ccccc2)CC1	CYP2C19 inh 79.4
COc1ccc(OC)c(NC(=O)Cc2coc3ccc4ccccc4c23)c1	CYP2C19 inh 96
CO/N=C(\Cn1ncc(N2CCCC2)c(Br)c1=O)c1ccc(Cl)cc1	CYP2C19 inh 89, CYP2C9 inhib 86
C=CCc1cccc2cc(C(=O)NCc3cccnc3)c(=O)oc12	CYP2C19 inh 70 (no result: sEH inh, sEH act)
COc1ccccc1NC(=O)Cc1coc2cc(C)ccc12	CYP2C19 inh 64
O=C(Oc1ccccc1)c1ccc2nsnc2c1	none (no result: CYP2C19 inh, CYP2C9 inhib, CYP2C9 act, CYP2C19 act)
CCOc1ccc(-c2cc(CCCC(=O)NCCc3ccccc3)no2)cc1	CYP2C9 inhib 50
C=CCSC1=N/C(=C\c2ccc(C)o2)C(=O)S1	CYP2C19 inh 82
COc1ccc(OCCCC(=O)NCc2ccco2)cc1	none
O=C(CSc1nnc2scc(-c3ccccc3)n12)c1ccc2c(c1)OCCO2	none (no result: sEH inh, sEH act)
CCOc1ncccc1C(=O)N1CCN(Cc2ccc3c(c2)OCO3)CC1	CYP2C19 inh 82, CYP2C9 inhib 55
COc1ccc(-c2noc(CN(C(=O)c3cccs3)C(C)C)n2)cc1	CYP2C9 inhib 68
Cc1ccc(NC(=O)CN(C)C(=O)CSc2n[nH]c(N)n2)cc1	none (no result: sEH inh, sEH act)
Cc1cc(OC(=O)c2ccccc2Br)cc(=O)n1C	none
COc1ccc(CCNC(=O)CN(C)S(=O)(=O)c2cccc3nsnc23)cc1OC	none
Cc1ccc(S(=O)(=O)N(C)c2ccc(N)cc2)cc1	CYP2C19 inh 94, CYP2C9 act 2.2
O=C(CSc1nnnn1-c1ccc(F)cc1)NC1CCCCC1	none
COc1ccc(Cn2cnc3c(NS(C)(=O)=O)c(C)c(C)cc32)cc1	CYP2C19 inh 65
CC(=O)c1cnc2nc(C(F)(F)F)nn2c1C	none
CCn1nc(C(=O)N2CCN(Cc3ccc4c(c3)OCO4)CC2)c2ccccc2c1=O	CYP2C9 inhib 61.1 (no result: sEH inh, sEH act)
C(=N\n1cnnc1)/c1ccc(N2CCOCC2)cc1	CYP2C19 inh 88, CYP2C9 inhib 65
